Values joined by “and” are separate entries in the source; they are usually repeats but may differ in a detail not shown here. Equal entries are not always repeated. Some compounds were tested as several samples or in several runs, with calls that do not always agree. Active and inactive are the calls of the source. How the source made its calls: active means hit-call score of the fitted dose curve at least 0.9, where 1 is the maximum; inactive means score below 0.9.
Columns and labels:
[1] = read-out: Interleukin-6 (IL6), IL6 (gene 3569); assay: BSK_CASM3C_IL6: BioMAP Diversity Plus: CASM3C Assay for Interleukin-6 (IL6) Biomarker Activity for (AID 2283040); conditions: primary human coronary artery smooth muscle cells; actives raise or lower the signal
[2] = read-out: Tissue plasminogen activator (tPA), PLAT (gene 5327); assay: BSK_BE3C_tPA: BioMAP Diversity Plus: BE3C Assay for Tissue plasminogen activator (tPA) Biomarker Activity (AID 2283041); conditions: primary human bronchial epithelial cells; actives raise or lower the signal;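 on outcome: tPA level quantified by ELISA one day after compound addition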
Outline: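 ELISA read-out of tPA on human primary bronchial epithelial cells, 24 h post-dosing; bidirectional fit vs DMSO negative control/baseline.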

[3] = read-out: Interleukin-8 (IL8), CXCL8 (gene 3576); assay: BSK_CASM3C_IL8: BioMAP Diversity Plus: CASM3C Assay for Interleukin-8 (IL8) Biomarker Activity (AID 2283042); conditions: primary human coronary artery smooth muscle cells; actives raise or lower the signal;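 further: IL-8 protein level quantified by ELISA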
[4] = read-out: Human Leukocyte Antigen - DR isotype (HLADR), HLA-DRA (gene 3122); assay: BSK_CASM3C_HLADR: BioMAP Diversity Plus: CASM3C Assay for Human Leukocyte Antigen - DR isotype (HLADR) Biomarker Activity (AID 2283043); conditions: primary human coronary artery smooth muscle cells; actives raise or lower the signal;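 further: cell-surface HLA-DR protein level quantified by ELISA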
[5] = read-out: Macrophage colony-stimulating factor (MCSF), CSF1 (gene 1435); assay: BSK_CASM3C_MCSF: BioMAP Diversity Plus: CASM3C Assay for Macrophage colony-stimulating factor (MCSF) Biomarker Activity (AID 2283044); conditions: primary human coronary artery smooth muscle cells; actives raise or lower the signal;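 further: M-CSF protein amount quantified by ELISA after 24 h exposure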
[6] = read-out: Low-density lipoprotein receptor (LDLR), LDLR (gene 3949); assay: BSK_CASM3C_LDLR: BioMAP Diversity Plus: CASM3C Assay for Low-density lipoprotein receptor (LDLR) Biomarker Activity (AID 2283045); conditions: primary human coronary artery smooth muscle cells; actives raise or lower the signal;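 further: LDLR protein level on the cell surface quantified by ELISA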
[7] = read-out: Monocyte Chemoattractant Protein-1 (MCP1), CCL2 (gene 6347); assay: BSK_CASM3C_MCP1: BioMAP Diversity Plus: CASM3C Assay for Monocyte Chemoattractant Protein-1 (MCP1) Biomarker Activity (AID 2283046); conditions: primary human coronary artery smooth muscle cells; actives raise or lower the signal;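 further: MCP-1 level quantified by ELISA 24 h after dosing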
[8] = BSK_CASM3C_Proliferation: Cell Proliferation Assessment in the BioMAP Diversity Plus: CASM3C Assay (AID 2283047); conditions: primary human coronary artery smooth muscle cells;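 further: sulforhodamine B total protein stain as relative cell number at 560 nm; sub-confluent cells exposed 48 h before staining; fitted both ways against DMSO so gain or loss of cell number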
[9] = read-out: Monokine induced gamma interferon (MIG), CXCL9 (gene 4283); assay: BSK_CASM3C_MIG: BioMAP Diversity Plus: CASM3C Assay for Monokine induced gamma interferon (MIG) Biomarker Activity (AID 2283048); conditions: primary human coronary artery smooth muscle cells; actives raise or lower the signal;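 further: MIG protein level measured by ELISA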
[10] = read-out: serum amyloid A (SAA), SAA1 (gene 6288); assay: BSK_CASM3C_SAA: BioMAP Diversity Plus: CASM3C Assay for serum amyloid A (SAA) Biomarker Activity (AID 2283049); conditions: primary human coronary artery smooth muscle cells; actives raise or lower the signal;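 further: SAA protein level quantified by ELISA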

Structure (SMILES)	outcome [1]	outcome [2]	outcome [3]	outcome [4]	outcome [5]	outcome [6]	outcome [7]	outcome [8]	outcome [9]	outcome [10]	AC50 [1]	AC50 [3]	AC50 [4]	AC50 [5]	AC50 [6]	AC50 [7]	AC50 [8]	AC50 [9]	AC50 [10]	AC50 [2]
CC(Cc1ccc(OCC(=O)O)cc1)NCC(O)c1csc(C(F)(F)F)n1 (stereo not given)	inactive	inactive	inactive	inactive	inactive	inactive	inactive	inactive	inactive	inactive	–	–	–	–	–	–	–	–	–	–
N#Cc1c(-c2ccc(Cl)cc2)[nH]c(C(F)(F)F)c1Br	–	inactive	–	–	–	–	–	–	–	–	1.18 µM (active)	0.277 µM (active)	0.36 µM (active)	20 µM (active)	20 µM (active)	0.0939 µM (active)	0.779 µM (active)	11.5 µM (active)	6.57 µM (active)	–
ClC(Cl)(Cl)c1ccccc1	inactive	inactive	inactive	inactive	inactive	inactive	inactive	inactive	inactive	inactive	–	–	–	–	–	–	–	–	–	–
Cc1ccc(N)cc1N	inactive	inactive	inactive	inactive	inactive	inactive	inactive	inactive	inactive	inactive	–	–	–	–	–	–	–	–	–	–
O=c1ssc(Cl)c1Cl	–	–	inactive	–	–	inactive	–	–	–	–	4.33 µM (active)	–	3.54 µM (active)	5.46 µM (active)	–	5.7 µM (active)	1.69 µM (active)	24.4 µM (active)	1.4 µM (active)	7.68 µM (active)
CC(Cl)(Cl)C(=O)O	inactive	inactive	inactive	inactive	inactive	inactive	inactive	inactive	inactive	inactive	–	–	–	–	–	–	–	–	–	–
C=CC(=O)OCC(F)(F)C(F)F	inactive	inactive	inactive	–	–	inactive	inactive	–	–	inactive	22.9 µM (active)	–	36.3 µM (active) and 38.8 µM (active)	30 µM (active) and 18.2 µM (active)	–	–	30 µM (active)	30 µM (active) and 16.9 µM (active)	30 µM (active)	14.9 µM (active)
CC(C)(C)OOC(C)(C)C	inactive	inactive	inactive	inactive	inactive	inactive	inactive	inactive	inactive	inactive	–	–	–	–	–	–	–	–	–	–
c1ccc2c(c1)Nc1ccccc1S2	inactive	inactive	inactive	inactive	inactive	inactive	inactive	inactive	inactive	inactive	–	–	–	–	–	–	–	–	–	–
CC(Cl)CN(C)C (stereo not given)	inactive	inactive	inactive	inactive	inactive	inactive	inactive	inactive	inactive	inactive	–	–	–	–	–	–	–	–	–	–
CCN(CC)c1ccccc1	inactive	inactive	inactive	inactive	inactive	inactive	inactive	inactive	inactive	inactive	–	–	–	–	–	–	–	–	–	–
O=C(O)C(F)(F)OC(F)(F)C(F)(F)OC(F)(F)F	inactive	inactive	inactive	inactive	inactive	inactive	inactive	inactive	inactive	inactive	–	–	–	–	–	1.03 µM (active)	–	1.17 µM (active)	–	–
COP(N)(=S)OC	inactive	inactive	inactive	inactive	inactive	inactive	inactive	inactive	inactive	inactive	–	–	–	–	–	–	–	–	–	–
O=C(O)C(F)(OC(F)(F)C(F)(F)C(F)(F)F)C(F)(F)F (stereo not given)	inactive	inactive	inactive	inactive	inactive	inactive	inactive	inactive	inactive	inactive	–	–	–	0.218 µM (active)	–	–	5.17 µM (active)	–	–	–
CCCCN(CCCC)SN(C)C(=O)Oc1cccc2c1OC(C)(C)C2	inactive	inactive	inactive	–	–	–	inactive	–	inactive	–	–	–	29.1 µM (active)	11.4 µM (active)	36.6 µM (active)	–	27.1 µM (active)	–	31.3 µM (active)	–
CC(C)Nc1ccc(Nc2ccccc2)cc1	–	inactive	–	–	–	–	–	–	–	–	33.4 µM (active)	34.1 µM (active)	20 µM (active)	20 µM (active)	31.8 µM (active)	32.9 µM (active)	20 µM (active)	28.2 µM (active)	32.8 µM (active)	–
OCC(F)(F)OC(F)(F)C(F)(F)OC(F)(F)C(F)(F)OC(F)(F)F	inactive	inactive	inactive	inactive	inactive	inactive	inactive	–	inactive	inactive	–	–	48.6 µM (active)	17.5 µM (active)	–	47.3 µM (active)	18.7 µM (active) and 28.5 µM (active)	30 µM (active)	35 µM (active)	–
CCC1(c2ccccc2)C(=O)N=C(O)NC1=O (stereo not given)	inactive	inactive	inactive	inactive	inactive	inactive	inactive	inactive	inactive	inactive	–	–	–	–	–	–	–	–	–	–
Cc1cccc(N)c1	inactive	inactive	inactive	inactive	inactive	inactive	inactive	inactive	inactive	inactive	–	–	–	–	–	–	–	–	–	–
Nc1ccc2ccccc2c1	inactive	inactive	inactive	inactive	inactive	inactive	inactive	inactive	inactive	inactive	–	–	–	–	–	–	–	–	–	–

Structure (SMILES)	outcome [1]	outcome [2]	outcome [3]	outcome [4]	outcome [5]	outcome [6]	outcome [7]	outcome [8]	outcome [9]	outcome [10]	AC50 [1]	AC50 [3]	AC50 [4]	AC50 [5]	AC50 [6]	AC50 [7]	AC50 [8]	AC50 [9]	AC50 [10]	AC50 [2]
OCC(F)(F)OC(F)(F)C(F)(F)OC(F)(F)C(F)(F)OC(F)(F)CO	inactive	inactive	inactive	inactive	inactive	inactive	inactive	inactive	inactive	inactive	–	–	–	–	–	–	47.2 µM (active)	–	–	–
CCOP(=S)(Oc1ccc([N+](=O)[O-])cc1)c1ccccc1 (stereo not given)	inactive	–	inactive	–	inactive	–	inactive	–	inactive	inactive	–	–	14.2 µM (active)	–	20 µM (active)	–	20 µM (active)	–	–	2.17 µM (active)
CCCCC(CC)COP(=O)(Oc1ccccc1)Oc1ccccc1 (stereo not given)	inactive	–	inactive	inactive	inactive	inactive	inactive	inactive	inactive	inactive	–	–	–	–	–	–	–	–	–	3.09 µM (active)
Cc1c([N+](=O)[O-])cc2c(c1[N+](=O)[O-])C(C)(C)CC2(C)C	inactive	–	inactive	–	–	–	inactive	inactive	inactive	inactive	–	–	1.74 µM (active)	0.378 µM (active)	5.44 µM (active)	–	–	–	–	10.6 µM (active)
CCOP(=S)(S)OCC	inactive	inactive	inactive	inactive	inactive	inactive	inactive	inactive	inactive	inactive	–	–	–	–	–	–	–	–	–	–
CCNc1nc(Cl)nc(NC(C)(C)C)n1	inactive	inactive	inactive	inactive	inactive	inactive	inactive	–	inactive	inactive	–	–	–	–	–	–	4.52 µM (active)	–	–	–
COP(=O)(CCC(=O)NCO)OC	inactive	inactive	inactive	inactive	inactive	inactive	inactive	inactive	inactive	inactive	1.56 µM (active)	–	0.3 µM (active)	–	–	–	–	–	–	–
c1ccc2c(c1)sc1ccccc12	inactive	inactive	inactive	inactive	inactive	inactive	inactive	inactive	inactive	inactive	–	–	–	–	–	–	–	–	–	–
N#Cc1cc([N+](=O)[O-])ccc1N	inactive	inactive	inactive	inactive	inactive	inactive	inactive	inactive	inactive	inactive	–	–	–	–	–	–	–	–	–	–
NC(=O)C(F)(F)C(F)(F)F	inactive	inactive	inactive	inactive	inactive	inactive	inactive	inactive	inactive	inactive	–	–	–	–	–	–	–	–	–	–
O=[N+]([O-])c1ccc(Cl)c(Cl)c1	inactive	inactive	inactive	inactive	inactive	inactive	inactive	inactive	inactive	inactive	–	–	–	–	–	–	–	–	–	–
CCCCOCCOP(=O)(OCCOCCCC)OCCOCCCC	–	inactive	inactive	inactive	inactive	inactive	inactive	inactive	inactive	inactive	8.79 µM (active)	–	–	–	–	–	–	–	–	–
CCOS(=O)(=O)OCC	inactive	inactive	inactive	inactive	inactive	inactive	inactive	inactive	inactive	inactive	–	–	–	–	–	–	–	–	–	–
CCOP(=S)(OCC)SCSc1ccc(Cl)cc1	inactive	inactive	inactive	inactive	inactive	inactive	–	inactive	inactive	inactive	–	–	–	–	–	0.272 µM (active)	–	–	–	–
CCCCN(CCCC)N=O	inactive	inactive	inactive	inactive	inactive	inactive	inactive	inactive	inactive	inactive	–	–	–	–	–	–	–	–	–	–
O=C(O)C=CC(F)(C(F)(F)F)C(F)(F)F	inactive	inactive	inactive	inactive	inactive	inactive	inactive	inactive	inactive	inactive	–	–	–	–	–	–	–	–	–	–
CCC(C)(C)c1ccc(O)cc1	inactive	inactive	inactive	inactive	inactive	inactive	inactive	inactive	inactive	inactive	–	–	–	–	–	–	–	–	–	–
COCCOCCO	inactive	inactive	inactive	inactive	inactive	inactive	inactive	inactive	inactive	inactive	–	–	–	–	–	–	–	–	–	–
CCOP(=S)(OCC)SCS(=O)(=O)CC	inactive	inactive	inactive	inactive	inactive	inactive	inactive	inactive	inactive	inactive	–	–	–	–	–	–	–	–	–	–
O=P(Oc1ccccc1)(Oc1ccccc1)Oc1ccccc1	inactive	inactive	inactive	inactive	inactive	–	inactive	–	inactive	inactive	–	–	–	–	29.5 µM (active)	–	26 µM (active)	–	–	–
